Screening results deposited in PubChem by several laboratories.
Jurkat viability – cytotoxic compounds reducing Jurkat cell viability | Jurkat E6.1 viability, ATP luminescence, 48 h | inhibition, % at 4 µM | 56,000 compounds, 1.2% hits | AID 463;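 active means inhibition above the mean inhibition of all tested compounds plus 3 SD, cut at about 28% in these data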
Her2 expr inh – Her2 kinase expression inhibition; P04626; SKBR-3 HER2 protein level, AlphaScreen, 18-24 h; stronger effect = lower value; HER2 level % of control, % at 10 µM; 65,000 compounds, 0.69% hits;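 active means HER2 level under 5% of the carrier-only control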;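 further: 100% = DMSO carrier and 0% = 500 nM PU-H71 HSP90 inhibitor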
SKBR3 24h inh – SK-BR-3 proliferation inhibitors. SK-BR-3 viability, CellTiter-Glo ATP luminescence, 24 h; stronger effect = lower value. viability, % at 10 µM. 41,000 compounds, 0.47% hits. AID 847;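 active means viability at or below the median of all test compounds minus 3 SD, in both replicates if run twice, cut at about 45% in these data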;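 further: 100% = median untreated cell wells and 0% = median positive control drug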
The depositor's hits bear a star. Shown are actives, neighbours in structure and some others; about 1.9% of the full set was active somewhere.

Screening C=CS(=O)(=O)c1ccc(Oc2ccc(S(=O)(=O)C=C)cc2)cc1 returned Jurkat viability 100.2*, Her2 expr inh -21.8* and SKBR3 24h inh inconclusive.
For Brc1[nH]nc2ccccc12 the results were Her2 expr inh 104.4 and SKBR3 24h inh 73.1.
Screening CCCc1cc(=O)[nH]c(SCC(=O)N2CCN(S(=O)(=O)c3ccc(C)cc3)C2)n1 returned Jurkat viability 6.6 and Her2 expr inh 82.3.
`CCOC(=O)c1c(C)c(C(=O)NCCCOC(C)C)c(C)n1C` gave Jurkat viability -0.3 and Her2 expr inh 113.4.
Screening CN(C)c1ccccc1C(=O)c1ccccc1N(C)C returned Jurkat viability 88.2*, Her2 expr inh 73.5 and SKBR3 24h inh 96.5.
Screening CCCS(=O)(=O)c1nnnn1-c1cccc(OC)c1 returned Jurkat viability 101.3*, Her2 expr inh -21.7* and SKBR3 24h inh inconclusive.
For O=C(Nc1ccccc1C(=O)OCC(=O)N1CCc2ccccc2C1)c1ccco1 the results were Jurkat viability -3.4, Her2 expr inh 92.5 and SKBR3 24h inh 71.2.
Cc1cc(-n2c(SCCC#N)nnc2-c2cccnc2)ccc1Cl was read as SKBR3 24h inh 100.8.
For COC(=O)c1cc(NC(=O)C2CC=CCC2C(=O)O)cc(C(=O)OC)c1 (stereo unspecified) the results were Jurkat viability -1.9, Her2 expr inh 82.3 and SKBR3 24h inh 81.9.
`CCCn1c(SCC(=O)NCc2ccco2)nc2c1c(=O)n(C)c(=O)n2C` gave Jurkat viability -7.5, Her2 expr inh 76.8 and SKBR3 24h inh 86.0.
CCOc1ccccc1C1CC(c2ccc(Br)cc2)Nc2nc(N)nn21 (stereo unspecified) was read as Jurkat viability 5.5 and Her2 expr inh 74.1.
Screening COCCNc1nc(C(C)(C)C)nc2c1nnn2Cc1ccccc1Cl returned Her2 expr inh -24.6* and SKBR3 24h inh 82.5.
Screening CCc1nnc(NC(=O)c2ccc(S(=O)(=O)N(CC(C)C)CC(C)C)cc2)o1 returned Jurkat viability 94.0*, Her2 expr inh 83.9 and SKBR3 24h inh 89.6.
For COc1cc(C2=NOC(C(=O)NCc3ccc(F)cc3)C2)cc(OC)c1OC (stereo unspecified) the results were Jurkat viability 96.1* and Her2 expr inh 110.8.
Screening CC(C)NCC(O)Cn1c2c(c3ccccc31)CCc1c-2cnn1-c1ccccc1 (stereo unspecified) returned Jurkat viability 1.4, Her2 expr inh -15.7* and SKBR3 24h inh 2.2*.
For CCCCn1c(SCc2c(C)noc2C)nc2cc(S(N)(=O)=O)ccc21 the results were Jurkat viability 10.1 and Her2 expr inh -20.6*.
Cc1c(Cl)cccc1NC(=O)NC1CCCCC1 was read as Jurkat viability 7.7, Her2 expr inh 105.8 and SKBR3 24h inh 82.9.
For O=C(c1cc2c(s1)CCCC2)N1CCN(Cc2ccc3c(c2)OCO3)CC1 the results were Jurkat viability -6.8 and Her2 expr inh 104.9.
Cc1nnc2n(-c3ccccc3)c(=O)c3c4c(sc3n12)CCCC4 was read as Her2 expr inh 96.5 and SKBR3 24h inh 83.2.
`O=C(Oc1ccc2c(c1)OCO2)c1cc2c(s1)CCC2` gave Jurkat viability 43.0* and Her2 expr inh -7.5*.
For CCOc1ccc(C2CC(=O)c3c([nH]c(C(=O)OC)c3C)C2)cc1OC (stereo unspecified) the results were Her2 expr inh 61.7.
For COc1ccc(C(=O)CN2C(=O)C(C)(C)Oc3ccc(C(=O)N4CCCCCC4)cc32)cc1 the results were Jurkat viability 6.1, Her2 expr inh 80.0 and SKBR3 24h inh 91.6.
Screening COc1cc(NC(=O)CCCC(=O)OCC(F)(F)C(F)F)nc(OC)n1 returned Jurkat viability -2.3, Her2 expr inh 76.7 and SKBR3 24h inh 82.3.
`O=C(CN1CCC(C(=O)c2ccc(Cl)cc2)CC1)Nc1ccc2c(c1)OCCO2` gave Jurkat viability 2.0, Her2 expr inh 88.8 and SKBR3 24h inh 86.0.
Screening O=C1SC(SCc2ccccc2)=N/C1=C\c1ccco1 returned Jurkat viability 4.1, Her2 expr inh 74.9 and SKBR3 24h inh 95.0.
For COC(=O)c1ccc(Oc2cc(C)nc(-n3nc(C)cc3C)n2)cc1 the results were Jurkat viability 99.9*, Her2 expr inh 68.9 and SKBR3 24h inh 98.6.
Screening CCn1c(COc2ccc3c(c2)CCCC3)nnc1SCC(=O)Nc1nccs1 returned Jurkat viability 14.7, Her2 expr inh 89.8 and SKBR3 24h inh 101.3.
For CC1(C)CC(=O)c2c(noc2-c2ccccc2)C1 the results were Jurkat viability -2.9 and Her2 expr inh 106.8.
`Cc1nc(NC(=O)CSc2nc3cccnc3n2Cc2ccccc2)sc1C` gave Jurkat viability -2.8, Her2 expr inh 94.8 and SKBR3 24h inh 114.6.
Screening CC(C)Cn1cnc2c1c(=O)n(CC(=O)Nc1ccc3c(c1)OCO3)c(=O)n2Cc1ccccc1 returned Jurkat viability -4.1 and Her2 expr inh 89.7.
